High-throughput results deposited in PubChem by Broad Institute.
PAX8 inh HTS = inhibitors of PAX8 transcriptional activity in RMG-I cells; RMG-I TPO-luciferase reporter, SteadyGlo, 24 h; inhibition, % at 12.6 µM; hit rate 1.2% among 360,000; AID 652154;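 active means mean replicate inhibition at least 60% with every replicate also reaching 60%; inconclusive means only one of the two criteria is met; inactive means mean below 60% and not all replicates reaching 60%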;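 further: luciferase light reporting Pax8 driven TPO promoter activity; plate controls were median of neutral control wells for no effect and mitoxantrone controls for full effect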
SIRT5 block = sirtuin-5 (human) deacylase inhibition; hit rate 1.1% among 330,000; inhibition, % at 15 µM; Purified SirT5, succinyl-peptide AMC, trypsin-coupled fluorescence; in the data active means inhibition above about 15%; inconclusive means no clear call, values can overlap the other calls
Target sequence (Q9NXA8 whole entry, looked up): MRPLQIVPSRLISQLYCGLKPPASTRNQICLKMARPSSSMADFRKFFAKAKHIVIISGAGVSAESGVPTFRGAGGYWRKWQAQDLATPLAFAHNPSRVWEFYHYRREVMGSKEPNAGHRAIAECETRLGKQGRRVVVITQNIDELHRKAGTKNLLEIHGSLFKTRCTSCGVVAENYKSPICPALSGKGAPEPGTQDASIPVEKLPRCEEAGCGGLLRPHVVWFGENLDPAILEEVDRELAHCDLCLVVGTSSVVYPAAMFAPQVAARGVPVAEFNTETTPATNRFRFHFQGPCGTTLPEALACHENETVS
rRNA inh HTS = selective bacterial rRNA inhibition in E. coli | E. coli WT GFP vs humanized-ribosome RFP mutants, fluorescence, 24 h; active compounds read low; DMSO median 0, no signal -100 | GFP signal change (wild-type ribosome), % (no concentration beside the values) | hit rate 1.6% among 350,000 | AID 720706;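 active means significant combined selectivity score with lowered wild-type GFP, culture density cut under 30%, mutant RFP and density less affected; inactive means any of these conditions unmet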
LGR2 inh = inhibitors of bursicon-induced Drosophila LGR2 receptor cAMP signaling; HEK293 LGR2, CRE-luciferase, bursicon-stimulated, 4 h; inhibition, % at 9.99 µM; hit rate 0.35% among 380,000;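 active means drop in luminescence signal, shown as inhibition above about 50% in the replicate tests, limit read from the data, passing the limit was not always enough; inconclusive means probably only some replicates passing the limit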;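 further: agonist challenge used bursicon conditioned medium at about half maximal strength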
PGC1a acetyl inh = modulators of PGC1a acetylation; U2OS PGC1a acetylation, AlphaScreen anti-acetyl-lysine; with virally co-expressed GCN5 acetyltransferase; inhibition, % at 15.6 µM; hit rate 0.17% among 350,000;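 active means every replicate shows inhibition of at least 40%; inconclusive means mean inhibition at least 40% but some replicate below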;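 further: 0% = neutral control wells and 100% = positive control wells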
EWS-Fli block = EWS/Fli transcriptional activity inhibition; A673 NR0B1-luciferase reporter, viability-normalised; inhibition, % at 12.6 µM; hit rate 0.67% among 350,000;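 active means mean inhibition of at least 50% after viability correction, with every replicate also passing that limit; inconclusive means mean reaches 50% but only one of two replicates passes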;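 further: firefly luciferase signal divided by Alamar Blue viability fluorescence both relative to DMSO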
Numbers without * were called inactive; ? = inconclusive; / = not tested or not shown; ! = not confirmed by another sample. An excerpt weighted towards active compounds, which were near 3.4% of everything screened.

SMILES | PAX8 inh HTS | SIRT5 block | rRNA inh HTS | LGR2 inh | PGC1a acetyl inh | EWS-Fli block
C[C@H]1CN([C@@H](C)CO)S(=O)(=O)c2ccc(C#CC3(O)CCCC3)cc2O[C@@H]1CN(C)C(=O)Cc1ccncc1 | -16.0 | 1.3 | -1.1 | -49.7 | 5.5 | 0.3
C[C@H](CO)N1C[C@H](C)[C@H](CN(C)C(=O)NC2CCCCC2)Oc2cc(C#Cc3cccc(F)c3)ccc2S1(=O)=O | 83.5* | -2.9 | -4.9 | 37.8 | ? | 29.3
CCOC(=O)COc1ccc2c(=O)c(-c3ccccc3)coc2c1 | -4.6 | / | -7.0 | -16.2 | / | 2.5
CC(C)N(Cc1nc(-c2ccccc2)no1)C(=O)c1ccc2c(c1)OCO2 | / | 1.3 | -29.3* | -9.4 | -0.7 | 1.5
COc1ccc(S(=O)(=O)N(C)C[C@@H]2Oc3cc(C#CC4CCCC4)ccc3S(=O)(=O)N([C@@H](C)CO)C[C@H]2C)cc1 | 38.5 | 15.6* | 2.4 | 4.4 | -13.3 | 13.7
O=C(/C=C/c1ccc([N+](=O)[O-])cc1)c1ccccc(=O)c1O | 6.6 | 0.3 | -14.2* | 46.5 | -7.1 | 60.6*
O=C(/C=C/c1ccco1)Nc1sc2c(c1C(=O)O)CCC2 | / | 10.9 | -23.8* | -5.0 | 4.2 | -54.2
CCNC(=S)NNC(=O)c1c(Cl)c(C)nn1C | -5.5 | / | / | -21.0 | / | /
O=C(Nc1ccc(CN2CCOCC2)cc1)c1ccc(F)cc1 | -108.4 | -0.9 | 4.5 | -20.9 | 53.9* | -81.6
CO[C@@H]1CN(C)C(=O)c2ccc(NC(=O)C3CC3)cc2OC[C@@H](C)N(CC2CCOCC2)C[C@@H]1C | / | / | 0.9 | -2.7 | -2.4 | 3.6
O=C1/C(=C/c2ccco2)SC(=S)N1C1CCS(=O)(=O)C1 (centres undefined) | 8.8 | 5.1 | 2.1 | 55.1* | 0.4 | -2.1
CCN(Cc1ccccc1)S(=O)(=O)CCNC(=O)c1ccccc1 | 8.1 | -1.9 | -2.6 | -3.2 | 13.1 | -1.3
CC(=O)N1CC2(C1)[C@H](c1ccc(-c3ccccc3C)cc1)[C@@H](CO)N2C(C)=O | / | / | 0.2 | / | / | /
Oc1c(/C=N/Nc2cccc3cccnc23)ccc2ccccc12 | -57.3 | / | / | -87.7 | -4.2 | /
COc1ccccc1-c1ccc2c(c1)O[C@@H](CN(C)Cc1ccc3c(c1)OCO3)[C@@H](C)CN([C@@H](C)CO)S2(=O)=O | 66.3* | 21.2* | 0.5 | 4.3 | -64.9 | 24.8
C/C=C/c1cnc2c(c1)C(=O)N([C@@H](C)CO)C[C@@H](C)[C@@H](CN(C)Cc1ccccc1)O2 | / | -0.8 | 7.7 | 9.0 | 22.1 | -1.0
CCOC(=O)Cn1c(=O)oc2ccc(C)cc21 | 4.7 | -2.1 | 7.2 | -10.0 | / | 6.7
COc1ccc(S(=O)(=O)Nc2ccc3c(c2)C(=O)N([C@H](C)CO)C[C@H](C)[C@H](CN(C)Cc2ccc(Cl)c(Cl)c2)OCCCC[C@H](C)O3)cc1 | ? | 11.0 | -1.9 | -13.1 | -2.4 | 2.9
CCOC(=O)c1csc(NC(=O)CCS(=O)(=O)c2ccc(Cl)cc2)n1 | 84.0* | / | / | -8.7 | 2.6 | -0.4
C[C@H]1CN([C@@H](C)CO)C(=O)c2cc(Br)cnc2O[C@@H]1CN(C)C(=O)Nc1ccc(C(F)(F)F)cc1 | -13.5 | -6.7 | -12.2*! | -0.3 | -4.5 | 7.6
C=C1CCC[C@]2(C)C[C@H]3OC(=O)C(CN(C)CC(OC)OC)[C@H]3CC12 (some centres undefined) | 63.2* | 0.8 | -6.5 | -0.9 | / | 9.5
O=C(C[C@H]1C[C@@H]2c3cc(NC(=O)NC4CCCCC4)ccc3O[C@@H]2[C@H](CO)O1)NC1CCCC1 | / | / | 2.2 | / | / | /
CC(=O)Oc1c(Sc2ccccc2[N+](=O)[O-])c(C)nn1C(C)(C)C | 7.7 | 7.9 | 1.1 | -5.9 | 10.1 | 2.1
CCCNC(=S)N1CCC(NC(=O)c2ccc(C)cc2)CC1 | 13.1 | 24.7* | 3.3 | -17.5 | 6.1 | -5.3
